Measurements reported in PubChem BioAssay AID602385 (Sanford-Burnham Center for Chemical Genomics, 2012).
Among all 2,300 compounds or so, about 180 (7.8%) were called active. A selection follows. A number with no mark means an inactive call.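 The calls were made as follows: active = average inhibition of at least 30% in the single-concentration confirmation test; inactive = the rest.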

What follows are molecules tested against DNA (cytosine-5)-methyltransferase 1 (Homo sapiens) (UniProt P26358) (assay: inhibition of human DNMT1, hit confirmation – biochemical, molecular beacon, fluorescence, single concentration (AID 602385)). Conditions: DNMT1 molecular beacon HinP1I cleavage, at 10 µM, stronger effect = higher value.
DNA (cytosine-5)-methyltransferase 1 (Homo sapiens), sequence (P26358 504-1616 limits assumed): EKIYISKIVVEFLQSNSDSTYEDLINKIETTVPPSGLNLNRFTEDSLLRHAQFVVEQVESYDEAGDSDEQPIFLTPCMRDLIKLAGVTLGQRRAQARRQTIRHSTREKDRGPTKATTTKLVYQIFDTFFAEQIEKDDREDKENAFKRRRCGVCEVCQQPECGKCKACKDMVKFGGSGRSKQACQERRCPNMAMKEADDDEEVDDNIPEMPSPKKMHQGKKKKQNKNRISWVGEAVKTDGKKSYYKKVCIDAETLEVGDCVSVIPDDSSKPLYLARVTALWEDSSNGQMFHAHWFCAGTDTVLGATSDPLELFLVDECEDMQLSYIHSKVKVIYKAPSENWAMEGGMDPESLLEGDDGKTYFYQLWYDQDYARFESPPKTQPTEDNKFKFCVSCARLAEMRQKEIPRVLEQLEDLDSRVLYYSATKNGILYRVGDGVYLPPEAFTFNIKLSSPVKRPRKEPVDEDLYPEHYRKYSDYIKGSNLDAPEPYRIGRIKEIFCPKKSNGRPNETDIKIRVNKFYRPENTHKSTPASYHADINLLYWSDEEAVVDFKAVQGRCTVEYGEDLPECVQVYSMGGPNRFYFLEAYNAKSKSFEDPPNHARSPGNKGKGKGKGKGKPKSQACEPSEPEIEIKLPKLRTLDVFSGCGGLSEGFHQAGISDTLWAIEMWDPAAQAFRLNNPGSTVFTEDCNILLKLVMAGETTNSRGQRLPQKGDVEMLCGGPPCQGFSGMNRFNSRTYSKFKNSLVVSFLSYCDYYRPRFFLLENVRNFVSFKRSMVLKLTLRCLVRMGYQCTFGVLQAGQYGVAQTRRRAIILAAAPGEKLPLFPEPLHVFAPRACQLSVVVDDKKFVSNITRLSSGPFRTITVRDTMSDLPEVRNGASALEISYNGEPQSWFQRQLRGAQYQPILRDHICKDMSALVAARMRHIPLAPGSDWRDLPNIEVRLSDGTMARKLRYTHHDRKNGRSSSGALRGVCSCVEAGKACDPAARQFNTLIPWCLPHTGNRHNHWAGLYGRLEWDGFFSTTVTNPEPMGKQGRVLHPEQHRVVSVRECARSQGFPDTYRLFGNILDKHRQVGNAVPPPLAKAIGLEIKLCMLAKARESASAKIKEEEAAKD
CC(C)(C)NC(=O)CSC(=Nc1ccccc1F)NC#N gave an inhibition of 5.5%.
For CCc1ccc(NC(=O)CS(=O)CC(=O)NCCCc2ccccc2)cc1 (stereo unspecified), the inhibition was 2.37%.
For COc1ccc(Br)cc1/C=N/Nc1ccc(S(=O)(=O)Nc2ccccc2C(=O)O)cc1[N+](=O)[O-], the inhibition was 97.7% (active).
COc1ccc(NC(=O)CN(C)C(=O)c2cc(C3CC3)nn2-c2ccccc2)cc1 gave an inhibition of -1%.
O=C(CN1CCCSc2ccccc21)N1CCN(S(=O)(=O)c2cccc(F)c2)CC1 was tested, and the inhibition was 2.39%.
CCOc1ccc(CN2CCC(n3nccc3NC(=O)C3CC3)CC2)cc1CO gave an inhibition of 4.07%.
COc1ccc(Cl)cc1NC(=O)CCS(=O)(=O)c1ccc(Br)cc1 showed an inhibition of 21.9%.
In the case of COC(=O)CCCCC1=CCC2C(=O)C=C(O)C2C1 (stereo unspecified), the inhibition is reported as 13.6%.
Work on c1ccc2cc3[nH]c(CN4CCCCC4)nc3cc2c1 yielded an inhibition of 3.8%.
O=C1CCCC(O)=C1C=NCCc1ccccc1 gave an inhibition of 0.99%.
For CC1(C)Cc2nc3sc4c(SCC(=O)NC(c5ccccc5)c5ccccc5)ncnc4c3cc2CO1, the inhibition was 2.65%.
CC(=O)c1ccc(NC(=O)c2ccc3c(Cl)c4c(nc3c2)CCCC4)cc1 showed an inhibition of 2.16%.
Work on CCOc1ccccc1/C=c1\sc2nc(-c3ccco3)nn2c1=O yielded an inhibition of 5.32%.
COc1cc(-c2nnc(NC(=O)CS(=O)(=O)c3ccc(Cl)cc3)o2)cc(OC)c1OC gave an inhibition of 7.33%.
For O=C(CSc1nc2ccccc2c(=O)[nH]1)Nc1nc(-c2ccc(Br)cc2)cs1, the inhibition was 41.9% (active).
C=CC1=C(C(=O)O)N2C(=O)[C@@H](NC(=O)/C(=N\OCC(=O)O)c3csc(N)n3)[C@H]2SC1 showed an inhibition of 4.47%.
C=CC[C@@H](CC(=O)N[C@H](CO)Cc1ccccc1)C(=O)N[C@@H](COC(=O)[C@@H](CC=C)Cc1ccc(F)cc1)Cc1c[nH]c2ccccc12 gave an inhibition of 5.95%.
With COc1ccc(Cc2nnc(NC(=O)Cc3cccs3)s2)cc1 the inhibition was 87.7% (active).
Work on CCNC(=O)C1CCCN(C(=O)c2cc(F)ccc2C)CC1 (stereo unspecified) yielded an inhibition of 2.4%.
CN(Cc1nc2ccc(F)cc2[nH]1)Cc1nc(CC2CC2)no1 was tested, and the inhibition was 4.53%.
COc1ccc(-n2c(SCC(=O)Nc3sc4c(c3C#N)CCCC4)nnc2-c2ccc(O)cc2)cc1 showed an inhibition of 18.9%.
Molecule CCN1CCN(Cc2nc3c(c(=O)n(C)c(=O)n3C)n2CC(=O)c2ccccc2)CC1 has an inhibition of 0.76%.
COc1ccc(OC)c(NC(=O)c2cc(-c3cc(F)ccc3OCC3CCCO3)n[nH]2)c1 (stereo unspecified) showed an inhibition of 3.2%.
In the case of CCOC(=O)c1c(NC(=S)NC(=O)/C=C/c2cccs2)sc(C)c1C, the inhibition is reported as 0.76%.
In the case of Cc1ccc(Cc2cncc(O)c2)cc1S(=O)(=O)O, the inhibition is reported as 2.5%.
COc1ccc(CC(=O)Nc2ccc(-c3nnc(-c4ccc(C)cc4)o3)cc2)cc1 gave an inhibition of -0.08%.
CCOc1cc(CN2CCCC(CO)(Cc3ccc(F)cc3F)C2)ccc1OC (stereo unspecified) gave an inhibition of 1.12%.
O=C(COC(=O)c1ccccc1O)NCc1ccco1 was tested, and the inhibition was 3.59%.
With NC1=CC(=O)C(=O)c2cccnc21 the inhibition was 58.8% (active).
O=C(COC(=O)/C=C/c1cn(-c2ccccc2)nc1-c1cccnc1)Nc1ccc(Cl)cc1Cl gave an inhibition of 1.69%.
For O=C(COc1ccc(/C=N/NC(=O)c2ccc(O)cc2)cc1)Nc1ccc([N+](=O)[O-])cc1, the inhibition was 39.5% (active).
O=C(c1cccs1)N1CCC(c2nc3ccccc3s2)CC1 was tested, and the inhibition was 1.54%.
For C/C(=N\Nc1ccc(S(N)(=O)=O)cc1[N+](=O)[O-])c1cccs1, the inhibition was 1.78%.
O=C(CCN1C(=O)C2C3C=CC(C3)C2C1=O)Nc1ccccc1F (stereo unspecified) gave an inhibition of 1.42%.
Molecule CN(C)/C=C(/C(=O)c1ccc(Cl)cc1)S(=O)(=O)c1ccccc1 has an inhibition of 5.43%.
In the case of C=CCn1c(=S)[nH]c2scc(-c3ccco3)c2c1=O, the inhibition is reported as 8.63%.
CC(Oc1ccccc1)C(=O)Nc1oc(-c2ccco2)c(-c2ccco2)c1C#N (stereo unspecified) showed an inhibition of 1.51%.
O=c1[nH]c(/C=C/c2cccc(Br)c2)nc2ccccc12 gave an inhibition of 3.81%.
With CCN(C(=O)CSc1nc(N)cc(=O)[nH]1)C1CCS(=O)(=O)C1 (stereo unspecified) the inhibition was 4.21%.
Molecule O=C(COC(=O)c1ccc(F)cc1F)Nc1ncccn1 has an inhibition of 2.67%.
O=C(Nc1nc(-c2ccco2)c(-c2ccco2)s1)c1ccco1 gave an inhibition of 6.2%.
Work on Cc1ccc(CNC(=O)CSc2nnc3c(n2)[nH]c2ccc(F)cc23)cc1 yielded an inhibition of 1.24%.
Cc1ccc(C(=O)NNC(=O)c2cc3cc4ccccc4nc3s2)cc1 showed an inhibition of 3.71%.
Work on CCOC(=O)c1cccc(NC(=O)C2CCCN(S(=O)(=O)c3cnc[nH]3)C2)c1 (stereo unspecified) yielded an inhibition of 1.94%.
CCOC(=O)N1CC=C2C(C#N)=C(N)C(C#N)(C#N)[C@H](c3cccs3)[C@H]2C1 showed an inhibition of 9.81%.
Work on CC1CN(C(=O)c2ccccc2NS(=O)(=O)c2cccc([N+](=O)[O-])c2)CC(C)O1 (stereo unspecified) yielded an inhibition of 1.75%.
